# In PubChem BioAssay (NCATS):
# Inconclusive results are not listed. Where a call stands in place of a potency, no number is given. Values without a mark were called inactive. The source made the active and inactive calls. Calls come from the whole dose curve; as a rule, active = well fitted inhibition curve with a large enough effect; inconclusive = small, poorly fitted or top-dose-only effect; inactive = flat fitted curve, though single readings scatter. Bridge positions count the residues as written; N and C are the ends. Square brackets hold non-standard residues; d marks the D form. Side chains are listed from the residue outwards. Peptide text beside a SMILES is read from it. * marks the point of attachment. Phg(4-OMe) = COc1ccc([C@H](N)C(=O)O)cc1; d(aIle) = CC[C@H](C)[C@@H](N)C(=O)O; d(aThr) = C[C@@H](O)[C@@H](N)C(=O)O; NMeF = CN[C@@H](Cc1ccccc1)C(=O)O; Isobutyryl = CC(C)C(=O)*
# System: NAD(P)H diaphorase (Clostridium kluyveri)
# Test: Diaphorse counterscreen qHTS: Assay Interference Panel against the NCATS CANVASS Library (AID 1347362)
# Conditions: Diaphorase enzyme, resazurin to resorufin fluorescence; series mostly up to 57.5 µM
# Outline: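 Clostridium kluyveri diaphorase in PBS + 0.01% Tween-20 preincubated 15 min with compounds. Resazurin and NADH then added for 5 min at room temperature in the dark; resorufin fluorescence read (ex 525, em 598).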
# Potency is the fitted concentration of half-maximal effect.
SMILES,Potency,"activity change, negative = inhibition"
CCC(=O)CCCCC[C@@H]1NC(=O)[C@H]2CCCCN2C(=O)[C@H](C(C)C)NC(=O)[C@H](Cc2cn(OC)c3ccccc23)NC1=O,inactive,–
C/C=C(/C)c1c(Cl)c(O)c(C)c2c1Oc1c(Cl)c(O)c(Cl)c(C)c1C(=O)O2,inactive,–
C=C[C@@]1(C)CC[C@@H]([C@H](C)C(=O)/C=C/C(C)(C)O)O1,inactive,–
C=C1CC[C@@H](O[C@H]2C[C@@](O)([C@H](C)NC(=O)c3[nH]c(C)c(Cl)c3Cl)[C@H](O)[C@@H](C)O2)[C@@H]2C=C[C@H](C)C(/C(O)=C3/C(=O)[C@H](C(C)C)N([C@@H]4O[C@H](C)[C@H](OC(N)=O)[C@H](OC(C)=O)[C@@H]4OC)C3=O)[C@@H]12 (stereo not given in full),inactive,–
COc1ccc([C@@H]2CC(=O)c3c(cc(O)c(C/C=C(\C)CCC=C(C)C)c3O)O2)cc1,–,-4.24% [at 11.5 µM]
CC[C@H](C)[C@H]1NC(=O)[C@@H](NC(=O)C(C)C)[C@@H](C)OC(=O)[C@H](COC(=O)CNC(C)=O)NC(=O)[C@@H]([C@@H](C)O)NC(=O)[C@H](Cc2ccccc2)N(C)C(=O)[C@H](c2ccc(OC)cc2)NC1=O (Isobutyryl-T[d(aIle)][Phg(4-OMe)][NMeF][d(aThr)]S([Gly-Ac]); ester 1-C),inactive,–
C[n+]1cc2cc(C(N)=O)[nH]c3c(=N)c(Cl)c(N)c1c23,15.3 µM (active),–
C/C1=C/[C@@H](C)[C@H](O)[C@@H](O)/C=C/CC/C=C/C(=O)O[C@@H]1[C@H](C)C(=O)CCCC1CC(=O)NC(=O)C1,inactive,–
CC(=O)Oc1cc2c(c(OC(C)=O)c1C1CCc3cc(Cl)c(Cl)n31)C(=O)n1c-2cc(Cl)c1Cl (stereo not given),inactive,–
CC(C)=CC[C@H]1C[C@@]2(CC=C(C)C)C(=O)[C@](CC=C(C)C)(C(=O)C(C(=O)c3ccccc3)=C2O)C1(C)C,inactive,–
C[C@]12CC[C@]3(C1)[C@H](CC2=O)C[C@@H](OC(=O)c1ccccc1)[C@H]1[C@](C)(C(=O)O)CCC[C@@]13C,inactive,–
CC(=O)O[C@H]1c2ccccc2-c2c3c(cc4c2[C@@H]1N(C(C)=O)CC4)OCO3,inactive,–
C=C[C@](Cl)(CBr)CCC=C(C)C,inactive,–
C=C1CC[C@@H](Br)C(C)(C)[C@]12CC=C(C)C(=O)C2,inactive,–
COc1cc2c(cc1OC)[C@@H](c1ccc3c(c1)OCO3)C(C)C(C)C2=O (stereo not given in full),inactive,–
C/C(=C\[C@H](C)C(=O)/C=C/CC1CC(=O)NC(=O)C1)[C@@H]1OC(=O)/C=C/CC/C=C/C[C@@H](O)[C@@H]1C,inactive,–
CC(C)[C@]12CC[C@@]3(C)[C@H](C)CC[C@H](O)[C@@]3(CC1)c1cc3c(cc12)[nH]c1ccccc13,inactive,–
Oc1ccc(C2Oc3cc(O)c4c(c3[C@@H]2c2cc(O)cc(O)c2)[C@H]2C(c3ccc(O)cc3)c3c(O)cc5c(c3[C@H]2C4c2ccc(O)cc2)[C@H](c2cc(O)cc(O)c2)C(c2ccc(O)cc2)O5)cc1 (stereo not given in full),inactive,–
COc1cc(O)c(C(=O)[C@@H]2[C@H](CC=C(C)C)C(C)=CC[C@H]2c2ccccc2)c(O)c1,inactive,–
C=C(C)CC[C@H](Cc1c(O)cc(O)c2c1O[C@H](c1ccc(O)cc1)CC2=O)C(=C)C,inactive,–
COc1cc(/C=C/C(=O)OC[C@@H](Cc2ccc(O)c(OC)c2)[C@@H](COC(=O)/C=C/c2ccc(O)c(OC)c2)Cc2ccc(O)c(OC)c2)ccc1O,inactive,–
C=CC(CCCCC)C1C(=O)NC(=O)C1C(=O)C1C2C(C)CC(C(=O)O)CC2CC1(O)C(=O)/C=C/C (stereo not given),inactive,–
COc1c(O)cc2c(c1O)C(=O)c1c(coc1C)C2=O,inactive,–
CC(C)C[C@@H]1c2c(O)c(C=O)c(O)c(C=O)c2O[C@]2(C)C=C[C@@H](C(C)C)C[C@H]12,inactive,–
COc1cc2c(c(O)c1O)C(=O)c1c(coc1C)C2=O,4.31 µM (active),–
